Among all 69,000 compounds or so, about 8,600 (12%) showed an effect of 50% or more. This is one part of a sample in which strong results are shown more often than they occur.
test system: Plasmodium berghei; assay: Screen against P. berghei liver stage (PbLuc), transformed with Luciferase, at 10uM; assay type: functional, HepG2; conditions: tested at 10 uM

Structure (SMILES)	INHIBITION [%]
O=C(Nc1cccc(F)c1)C1CCCN1c1nccs1 (stereo not drawn)	7.75
Cc1cc(CNc2cncc(C(=O)N(C)C)n2)c2[nH]c(C)c(C)c2c1	29.7
O=C(Nc1nc2c(s1)CN(S(=O)(=O)C1CC1)CC2)c1c(F)cccc1F	-45.9
COC(=O)C(c1cc(F)ccc1F)N(C)C(=O)c1cnccn1 (stereo not drawn)	48.4
CCN1CCC(CC(=O)N2CCN(c3ccccc3OC)CC2C)CC1 (stereo not drawn)	21.2
Cc1nc(NCc2noc(C3CCCO3)n2)c2sccc2n1 (stereo not drawn)	75.4
O=C1N(Cc2ccc(F)c(F)c2)CCCC12CCN(C1CCSCC1)C2 (stereo not drawn)	80.8
CCC1=NN2C(=N)/C(=C/c3cccc(Cl)c3)C(=O)N=C2S1	37.7
COCC(=O)N1CC[C@@H]2CN(Cc3cccnc3)S(=O)(=O)[C@@H]2CC1	43
CCc1noc(C(C)N(C)Cc2cc(Br)ccc2OC)n1 (stereo not drawn)	51.5
Cc1cnc(CNC(=O)[C@@]23CCO[C@@H]2CCN(C2CCCC2)C3)cn1	18.6
O=C(c1cscn1)N1CCC(Cc2cnc3[nH]ccc3c2)C1 (stereo not drawn)	-14.1
O=C(c1ccncc1)N1CC2(CCNCC2)c2cc(Cl)ccc21	5.04
Cc1ccc(C(=O)N2CCCC(CNS(C)(=O)=O)C2)o1 (stereo not drawn)	26.4
c1ccc2oc(CCCN3CCCC3c3noc(C4CC4)n3)nc2c1 (stereo not drawn)	9.54
O=C1CC(c2cccs2)Cc2[nH]c(=O)ccc21 (stereo not drawn)	-32.1
c1cnc(Nc2cncc(C3CCCN(c4ncccn4)C3)n2)nc1 (stereo not drawn)	-0.371
COc1ccc(C)cc1NC(=O)c1coc(C)n1	60.9
N#Cc1cccnc1N1CCCN(C(=O)CCn2cccn2)CC1	29.2
Cc1ccc(C(=O)N2CCCN(Cc3cscn3)CC2)o1	7.67
Cc1cc(C)n(CC(=O)N2CCCC(c3cc4cccnc4[nH]3)C2)n1 (stereo not drawn)	30.4
O=C(NC[C@H]1OC[C@@H]2CCN(C3CCOCC3)C[C@@H]21)c1ccncc1	36.2

Structure (SMILES)	INHIBITION [%]
O=C1NCC2(CCCN(C(=O)c3csc(-c4cccs4)n3)C2)O1 (stereo not drawn)	22
O=C(NCc1cc2n(n1)CCCN(Cc1ccc(CO)o1)C2)C1CCC1	11.8
Cc1cc(C)nc(N2CCC(c3cncc(-n4ccnc4)n3)CC2)n1	66.4
CC(C)NC(=O)N1CCN(CC2CC2)CC2(CC(=O)N(C)C2)C1 (stereo not drawn)	79.5
O=C(CC1CC1)N[C@@H]1CN(C(=O)c2ccoc2)C[C@@H]2CCCO[C@@H]21	71.1
CC(C)Oc1ncccc1CNC(=O)N1CCSCC1	9.14
CC(C(=O)NC(N)=O)N(C)CCCc1cc(-c2ccccc2)no1 (stereo not drawn)	-28.36
Cc1nnc(SC2CCN(c3sccc3C#N)C2=O)s1 (stereo not drawn)	16.8
Cc1ccccc1CC(=O)NS(=O)(=O)c1cccc2cnccc12	40.6
O=C(NCC(F)(F)F)C1CSCN1S(=O)(=O)c1cccc(F)c1 (stereo not drawn)	-16.6
Cc1nn(C)c(C)c1C(C)NCc1ccsc1 (stereo not drawn)	-14.5
c1cnc(C2CCCN2c2cnccn2)cn1 (stereo not drawn)	42.4
CCC(CC)C(O)CNC(=O)Cc1c[nH]c2ncccc12 (stereo not drawn)	2.38
O=C(NCC(c1ccccc1)N1CCOCC1)Nc1cn[nH]c1 (stereo not drawn)	-113
CC(C)c1nccc(N2CCN(CC(=O)N3CCOCC3)CC2)n1	-0.96
COCCN1C[C@@H](C)[C@@]2(COCCN(C(=O)c3ccccn3)C2)C1	36.2
COc1cc(OC)cc(C2SCC(=O)Nc3ccsc32)c1 (stereo not drawn)	3.68
CC1CN(C)CCN1C(=O)Nc1nc(-c2ccc[nH]2)cs1 (stereo not drawn)	6.33
O=C(N1CCOCC1)N1C[C@@H]2CC[C@H]1CN(C1Cc3ccccc3C1)C2	-43.5
CCCc1nnc(NC(C)c2ccc(F)cc2)o1 (stereo not drawn)	8.48
Cc1ccc2c(c1)nc1n2[C@@H](CNC(=O)c2ccccn2)COC1	57
Cc1nc2sccn2c1C(=O)N1CCn2nc(C(=O)NC3CC3)cc2C1	25.5

Structure (SMILES)	INHIBITION [%]
CC(=O)N1CCOC2(CCCN(Cc3ccc(Cl)c(C(F)(F)F)c3)C2)C1 (stereo not drawn)	30.3
Cc1nnsc1C(=O)N1CCCCC1c1cc2nc(C)c(C)c(O)n2n1 (stereo not drawn)	19.3
CN(CCc1cccc2ccccc12)Cc1nc(N)nc(N(C)C)n1	90.3
O=C([C@@H]1CCO[C@@H]2CCN(Cc3ccsc3)C[C@@H]21)N1CCCC1	38.1
CN(C)C(=O)[C@@H]1C[C@@H]2CCN(Cc3ccc4c(c3)OCO4)C[C@@H]2O1	13.1
O=C(CCc1nc2cc(Br)cnc2[nH]1)NCCCn1ccnc1	-7.28
CS(=O)(=O)Cc1nc(CN2CCCc3sccc3C2)cs1	36.2
CCN(CC)C(=O)c1c(Br)cnn1CC	29.3
NC(=O)CN1CCN(CC2CC2)c2ccccc21	58.7
COc1cc(N2CCC3(CC2)CNC(=O)CO3)ncn1	16.6
COCCNC(=O)[C@H]1CN(Cc2cccs2)C[C@H]2OCC[C@@H]12	43.9
O=c1[nH]c2cn(-c3ccc(Br)cc3)c(=O)n2[nH]1	31.6
CC(O)Cc1cn(CC2CCN(C3CCSCC3)CC2)nn1 (stereo not drawn)	57.8
CN(CCS(=O)(=O)c1cc(Cl)ccc1Cl)CC(N)=O	10.6
CCC(N)c1ccccc1OCC(=O)N1CCCC1 (stereo not drawn)	-42.3
CO[C@H]1CN(Cc2ccc(F)c(F)c2)C[C@@]12CCCO2	35.2
O=C(CN1CCC(c2nnc(C(F)(F)F)o2)CC1)NCc1ccccc1	-3.48
CN(Cc1ccccc1)C1(C(=O)O)Cc2ccccc2C1	26.1
CNC(=O)COc1cccc(CNC(=O)c2c(C)noc2C(C)C)c1	37.4
Cc1noc(C)c1CN1CCN(C(=O)C(C(C)C)n2cncn2)CC1 (stereo not drawn)	7.44
Cc1ccc(C(=O)N(C)Cc2ccc3c(c2)OCCO3)c(=O)[nH]1	-11.6
Cc1nc2c(c(Nc3ccccn3)n1)CN(S(C)(=O)=O)CC2	-10.4

Structure (SMILES)	INHIBITION [%]
CCCS(=O)(=O)N1CCCN(CCCOC)CC1	-13.6
CCCN1CCN(Cc2cc(Cl)cc(Cl)c2)[C@H]2CS(=O)(=O)C[C@H]21	50.5
Cc1c(NC(=O)NC(C)CCO)cccc1OC1CCCC1 (stereo not drawn)	-16.9
COc1ccnc(N2CCC(=O)N(CC3CC3)C(C(C)C)C2)n1 (stereo not drawn)	50.3
CC(C)(C)c1ncc(CNc2ccccc2SCCC(N)=O)s1	83.4
CCOCC1CN(CC2CC2)Cc2nn(CC3CC3)cc21 (stereo not drawn)	29
NC(=O)c1cccnc1N1C[C@H]2CC[C@@H](C1)N(Cc1ccccn1)C2=O	43.8
CCc1noc(C(C)N(C)CC(=O)Nc2ccc(C)cc2)n1 (stereo not drawn)	27.6
Cc1noc(C)c1CN(C)Cc1csc(-c2ccccc2F)n1	62.8
CC1CCCN1Cc1ccccc1-c1nc(C(C)(C)C)cc(=O)[nH]1 (stereo not drawn)	9
Cn1nc(C2CCCN(Cc3cc(F)cc(F)c3)C2)c2nccnc21 (stereo not drawn)	36.4
CCOCc1nc(N2CCOCC2)sc1C(=O)NCCCc1ccco1	24.5
N#Cc1cccnc1NCCNC(=O)N1CCCC(N2CCCC2)C1 (stereo not drawn)	24.6
Cn1cc(S(=O)(=O)NCCc2ccsc2)cn1	70.9
O=S(=O)(c1ccccc1F)N1CCC(Oc2cccnn2)CC1	43.3
COc1ccc(CN(C)C(=O)Cc2c(C)nn(C)c2C)cc1F	73.6
CCc1nnc(Nc2cccc(C3CCN(S(=O)(=O)N(C)C)CC3)n2)s1	53.2
O=S(=O)(c1cccs1)N1CCCn2cnc(CN3CCCC3)c2C1	-11.9
CC(=O)N1Cc2ccnn2CC(C(=O)NCc2cccnc2)C1 (stereo not drawn)	46.6
Cc1cnn(CC2CCCN2Cc2cc(=O)n3cccc(C)c3n2)c1 (stereo not drawn)	42.9
O=C(CC1CCCCC1)N1CCOCC1CO (stereo not drawn)	-40
Cn1cc(CN2C[C@@H]3COC[C@]3(CNC(=O)c3ccsc3)C2)cn1	34.7

Structure (SMILES)	INHIBITION [%]
CN1CC(=O)N(c2ccccc2)CC12CCN(CCO)C2 (stereo not drawn)	41.3
O=C(c1cccc2c1OCCO2)N1CCCC1c1noc(C2CC2)n1 (stereo not drawn)	2.3
CN(Cc1ccccc1)CC(O)Cn1cnc2ccc(Br)cc2c1=O (stereo not drawn)	14.92
CCn1cc(C2=CCN(CCCOc3ccccc3)CC2)cn1	9.56
Cn1cc(C(=O)NCc2cncc3c2CCN(c2ccccn2)C3)cn1	34
COc1ccc(CN(C)c2nc3c(cnn3C)c(=O)[nH]2)c(OC)c1	73.8
CC(C)OC(=O)CNC(=O)Nc1ccc(-c2nc(C(C)C)no2)cc1	-17.8
CCN(CC)c1ncnc2c1CCN(CC1CCOCC1)CC2	41.6
COCCC(=O)N1CCC(c2cc(O)n(C)n2)C1 (stereo not drawn)	0.301
Cc1nc(C)n(CC2CCCN2CC(=O)NCCC2=CCCCC2)n1 (stereo not drawn)	77.7
Cc1ccc(S(=O)(=O)N2C[C@H]3C[C@H](NC(=O)c4cnn(C)c4)[C@H]3C2)cc1	78.5
COc1cccc(OC2CN(C(=O)c3sccc3C)C2)c1	-17.6
CC(C)C(Sc1nccn1C1CC1)C(=O)NCc1cccnc1 (stereo not drawn)	0.411
Cc1ccccc1CNC(=O)C1CCN(Cc2nccn2C)CC1	-17
Cc1ccc(C(=O)N2CCC3(CC2)CN(c2ccccn2)CCO3)cc1	49.7
O=C(N1CCOCC1)[C@@]12CCO[C@@H]1CCN(C1CCCCC1)C2	0.542
O=S1(=O)CCC(CNS(=O)(=O)N2CCc3ccccc3C2)C1 (stereo not drawn)	52.2
CCCc1nnc(N2CCN(c3ccccc3Cl)CC2)o1	-15.3
CO[C@H]1CN(Cc2cccc(C#N)c2)[C@@H]2COC[C@H]12	34.1
Nc1nc2c(c(NCc3nc(-c4ccncc4)n[nH]3)n1)CCCC2	-97.2

— ChEMBL document CHEMBL4513216, “Probing the Open Global Health Chemical Diversity Library for Multistage-Active Starting Points for Next-Generation Antimalarials” (ACS Infect Dis, 2020)
